Only some compounds are listed: those with a hit (about 0.92% of all), similar ones and a draw of the others.
AGP1-GFP MLPCN = modulators of AGP1-GFP expression in yeast TOR pathway, primary screen, cell-based, multiplex flow cytometry, S. cerevisiae, MLPCN library; 320,000 compounds, 0.02% hits; GFP response vs DMSO, % at 10 µM; 3 h; GFP as percent of DMSO wells;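 active means GFP response relative to DMSO above a set limit, near screen average plus 3 SD, cut at about 150% in these data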;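 further: median GFP channel fluorescence of the gated AGP1 strain per well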
MEP2-GFP yeast = modulators of MEP2-GFP levels in yeast, primary screen, S. cerevisiae, multiplex flow cytometry, MLPCN library; GFP response vs DMSO, % at 10 µM; S. cerevisiae MEP2-GFP strain, 3 h; 100% = DMSO control level; AID 2016, 2009; 330,000 compounds, 0.51% hits;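 active means GFP response versus DMSO above a set limit, roughly screen mean plus 3 SD, cut at about 180% in these data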;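 further: median GFP fluorescence of the barcode-gated MEP2-GFP cells per well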
CIT2 TOR yeast = modulators of CIT2-GFP expression in yeast, primary screen, S. cerevisiae, GFP fusion, multiplex flow cytometry, MLPCN library; S. cerevisiae CIT2-GFP strain, 3 h; 100 means same as DMSO wells; GFP response vs DMSO, % at 10 µM; 320,000 compounds, 0.065% hits;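 active means GFP response relative to DMSO above a set limit, near the screen mean plus 3 SD, cut at about 150% in these data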;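 further: ratio of well median GFP fluorescence to mean of DMSO wells on the plate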
RPL19A-GFP yeast = RPL19A-GFP expression modulators in yeast, primary screen, cell-based, S. cerevisiae, multiplex flow cytometry, MLPCN | S. cerevisiae RPL19A-GFP strain, 3 h; stronger effect = lower value | percent response vs DMSO, % at 10 µM | 330,000 compounds, 0.3% hits;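 active means percent response vs DMSO below 50%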;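 further: median channel GFP fluorescence of the barcoded RPL19A-GFP strain; ratio of sample median GFP to plate DMSO average so 100% = DMSO; lower means less RPL19A-GFP as with rapamycin TOR inhibition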
LAP4 TOR yeast = modulators of LAP4-GFP expression in yeast, primary screen, S. cerevisiae, multiplex flow cytometry, MLPCN library. 3 h; median GFP as percent of DMSO wells. GFP response vs DMSO, % at 10 µM. 320,000 compounds, 0.34% hits. AID 2023, 2009;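 active means GFP response vs DMSO above a set limit, about the screen mean plus 3 SD, cut at about 150% in these data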
LAP4-GFP pick2 = LAP4-GFP expression modulators in yeast, confirmation, cell-based, second cherry pick, flow cytometry; GFP response vs DMSO, % at 10 µM; 590 compounds, 20% hits; shares compounds with LAP4 TOR yeast; S. cerevisiae LAP4-GFP strain, 3 h;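 active means GFP signal as percent of the solvent control above about 150%, meaning raised reporter expression, limit read from the data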;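 further: ratio of well median GFP fluorescence to plate DMSO mean so 100% = DMSO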
MEP2 cherry2 = modulators of MEP2-GFP levels in yeast, confirmation, S. cerevisiae, flow cytometry GFP, second cherry picks | shares compounds with LAP4 TOR yeast | S. cerevisiae MEP2-GFP strain, 3 h | GFP response vs DMSO, % at 10 µM | 590 compounds, 10% hits;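 active means GFP signal above 150% of the solvent control wells, that is a rise of more than half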;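 further: median channel GFP fluorescence of all gated yeast cells per well; ratio of median GFP to plate DMSO average so 100% = DMSO level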
RPL19A-GFP pick2 = RPL19A-GFP modulators in TOR pathway yeast, confirmation, cell-based, S. cerevisiae, flow cytometry, second cherry pick; shares compounds with LAP4 TOR yeast; S. cerevisiae RPL19A-GFP strain, 3 h; stronger effect = lower value; 100% means same as DMSO wells; GFP response vs DMSO, % at 10 µM; 590 compounds, 3% hits; AID 2623, 2010;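 active means under 65% GFP response relative to DMSO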;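 further: median GFP channel fluorescence per well over the all cells gate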
CIT2 GFP CP2 = modulators of CIT2-GFP expression in yeast, confirmation, flow cytometry, second cherry pick, single plex; shares compounds with LAP4 TOR yeast; 590 compounds, 8% hits; AID 2624, 2010; GFP response vs DMSO, % at 10 µM; S. cerevisiae CIT2-GFP strain, 3 h; DMSO control wells read 100%;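 active means GFP response vs DMSO above about 150%, limit read from the data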;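 further: median green fluorescence per well over all gated yeast cells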
AGP1-GFP pick2 = AGP1-GFP expression modulators, hit retest, confirmation, cell-based, flow cytometry, S. cerevisiae, cherry pick set 2 | percent response vs DMSO, % at 10 µM | 590 tested, under 10 active | S. cerevisiae AGP1-GFP strain, 3 h | shares compounds with LAP4 TOR yeast | AID 2643, 2010;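 active means over 150 percent of DMSO response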;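 further: median GFP channel fluorescence over all cells without mother daughter split; sample median GFP divided by mean DMSO control so 100% equals DMSO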
s288c autofluor = compound autofluorescence in yeast s288c, dose response, artefact control for yeast TOR pathway GFP screen, s288c strain | S. cerevisiae s288c, 520 nm autofluorescence, flow cytometry, 3 h; stronger effect = higher value; zero means same as solvent-only cells | fluorescence change (kMESF span) at 33 µM | 610 tested, under 10 active | shares compounds with LAP4 TOR yeast;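 active means fluorescence span over the dose series, or activity score, above about 33, limit read from the data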
Yeast autofl DR = autofluorescence of compounds in yeast s288c, dose response, artefact control for yeast TOR pathway GFP screen, primary hits, KU SAR, s288c parental. 110 tested, under 10 active. shares compounds with LAP4 TOR yeast. fluorescence change (span) at 33 µM. S. cerevisiae s288c parental, compound autofluorescence, flow cytometry, 3 h;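 active means fluorescence change span, or the activity score built from it, above 25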
TORC1 bypass gr = wild-type yeast growth inhibition sparing TORC1 bypass cells, mechanism study for yeast TOR pathway GFP screen, BY4741 wild type, TORC1 bypass strain. growth rating (0-3) at 30 µM. S. cerevisiae BY4741 spot growth rating, 48-72 h; stronger effect = lower value. AID 504456, 2011. shares compounds with LAP4 TOR yeast. 120 tested, under 10 active;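 active means growth rating at most 1 for wild type yeast while the TORC1 bypass strain still grows fully, rated 3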
An asterisk follows results filed as active; ? = inconclusive; · = not tested or not shown; [ ] = another dose, or the depositor's remark.

SMILES	AGP1-GFP MLPCN	MEP2-GFP yeast	CIT2 TOR yeast	RPL19A-GFP yeast	LAP4 TOR yeast	s288c autofluor	others
N/C(=N\OC(=O)c1ccc(Cl)cc1)c1ccc(Cl)cc1	74	98	98	97	103	·
COCCN1C(=O)/C(=C/c2ccc(N3CCCC3)cc2C)SC1=S	106	186*	190*	120	129	1.9
COc1cccc(C(=O)NC2CCN(CC(=O)Nc3ccccc3Cl)CC2)c1	101	99	101	102	93	·
Cc1ccc(OCC(=O)Nc2ccc3c(c2)nc2n3CCOC2)cc1	96	95	95	94	87	·
COc1ccccc1N1CCN(C(=O)CSc2nnc(NC(=O)C3CC3)s2)CC1	103	104	98	103	103	·
COc1ccc(C(=O)NNC(=S)NC(=O)/C=C/c2cccs2)cc1	133	109	101	98	186*	0.82	Yeast autofl DR=0.21;TORC1 bypass gr=3
Cc1ccc2c(c1)/C(=N/OS(=O)(=O)c1ccccc1)CCS2	102	105	99	94	103	·
Cc1cc(C(=O)Nc2ccc3c(c2)OCO3)no1	111	103	157*	97	98	·	LAP4-GFP pick2=104;MEP2 cherry2=110;RPL19A-GFP pick2=101;CIT2 GFP CP2=101;AGP1-GFP pick2=101
O=S(=O)(/N=C(\Sc1ccccc1)c1ccccc1)c1ccc(Cl)cc1	96	100	86	97	111	·	LAP4-GFP pick2=110;MEP2 cherry2=105;RPL19A-GFP pick2=98;CIT2 GFP CP2=99;AGP1-GFP pick2=100
CSc1cc(C)c(OCC(=O)Nc2c(C)nn(C)c2C)c(C)c1	92	104	99	103	91	·
CC12CC3CC(C)(C1)CC(C(=O)N1CCN(C(=O)c4ccco4)CC1)(C3)C2	91	95	83	82	120	·
O=C(O)c1cccc(-n2cccc2/C=C/[N+](=O)[O-])c1	103	94	92	94	163*	·	LAP4-GFP pick2=110;MEP2 cherry2=100;RPL19A-GFP pick2=104;CIT2 GFP CP2=117;AGP1-GFP pick2=103
O=C1Nc2ccccc2/C1=C/c1cnc(-c2ccccc2)[nH]1	116	184*	161*	120	169*	·	LAP4-GFP pick2=111;MEP2 cherry2=141;RPL19A-GFP pick2=103;CIT2 GFP CP2=134;AGP1-GFP pick2=100
CC1CCN(CCCNC(=O)C2CCN(S(=O)(=O)N3CCC4(CC3)OCCO4)CC2)CC1	18	131	?	45*[may fluoresce violet]	84	·
Nc1nc(N)c2nc(CNc3ccc(C(=O)NC(CCC(=O)O)C(=O)O)cc3)cnc2n1 (configuration not stated)	101	94	83	85	299*	0.1	LAP4-GFP pick2=327*;MEP2 cherry2=218*;RPL19A-GFP pick2=101;CIT2 GFP CP2=157*;AGP1-GFP pick2=128
O=C(Cc1ccc(Cl)cc1)NNC(=S)NC(=O)c1cccs1	113	104	108	109	199*	1.1
CC(=O)Nc1ccc(NS(=O)(=O)c2cc(Cl)sc2Cl)cc1	116	104	121	100	111	·
Nc1nc(NCc2ccccc2)nc(NCc2ccccc2)c1[N+](=O)[O-]	96	104	96	99	101	·
COc1ccc2nc(C)cc(N3CCN(S(=O)(=O)c4ccccc4F)CC3)c2c1	104	104	101	102	100	·
Cc1ccc(NC(=O)c2ccc(Cl)c(N3C(=O)C=CC3=O)c2)cc1	61	95	69	50*	129	1.4	Yeast autofl DR=1.3;TORC1 bypass gr=3
Cc1cc(NC(=O)CSc2nnc(Nc3ccccc3C)s2)no1	104	82	87	91	153*	·	LAP4-GFP pick2=103;MEP2 cherry2=105;RPL19A-GFP pick2=98;CIT2 GFP CP2=107;AGP1-GFP pick2=100
CC(C)OP(=O)(OC(C)C)C(NC(=O)c1cccc([N+](=O)[O-])c1)C(N)=O (configuration not stated)	109	90	99	100	92	·
Cc1ccc(S(=O)(=O)/N=C(/Sc2ccccc2C(=O)O)c2ccccc2)cc1	94	97	91	98	98	·	LAP4-GFP pick2=111;MEP2 cherry2=102;RPL19A-GFP pick2=102;CIT2 GFP CP2=105;AGP1-GFP pick2=93
O=S1OC(c2ccccc2)c2cc(Cl)ccc21 (configuration not stated)	86	93	90	98	157*	·	LAP4-GFP pick2=112;MEP2 cherry2=101;RPL19A-GFP pick2=100;CIT2 GFP CP2=111;AGP1-GFP pick2=105
N#Cc1ccc(CN2CCN(C(=O)c3cc(Cl)c4c(c3)OCCO4)CC2)cc1	102	100	94	99	109	·
SMILES	AGP1-GFP MLPCN	MEP2-GFP yeast	CIT2 TOR yeast	RPL19A-GFP yeast	LAP4 TOR yeast	s288c autofluor	others
Cc1ccc(OCC(=O)OCC(=O)NC2CCCC2)cc1C	96	97	96	96	98	·
Cc1cc(Nc2cc(Nc3ccccc3)nc(NCc3ccccc3)n2)n[nH]1	·	·	·	·	·	·	TORC1 bypass gr=3
CC1(C(=O)NC(=S)NNC(=O)c2ccncc2)CCCCC1	156*[may fluoresce green]	543*[may fluoresce green]	227*[may fluoresce green]	74	160*[may fluoresce green]	0.2	LAP4-GFP pick2=102;MEP2 cherry2=105;RPL19A-GFP pick2=100;CIT2 GFP CP2=107;AGP1-GFP pick2=98
CC12CCC(c3n[nH]c(=S)nc31)C2(C)C (configuration not stated)	91	91	96	100	89	·
CC(C)(C)NC(=O)C12CCC(C)(c3nc4ccccc4nc31)C2(C)C (configuration not stated)	95	104	98	97	101	·
Clc1cc(Cl)cc(Nc2cc(Oc3cccc(Cl)c3)nc(NCc3ccccc3)n2)c1	·	·	·	·	·	·	Yeast autofl DR=0.16;TORC1 bypass gr=3

Bioassay records from PubChem.
